From PubChem BioAssay
Sampled rows, rich in hits. Any-hit rate of the full collection: about 2.2%.
ABCB6 inh 2: human ABCB6 transporter inhibition. 0.19% of 360,000 active. fluorescence ratio to DMSO, % at 10 µM. K562-ABCB6 porphyrin accumulation, flow cytometry, 1 h; hits give low values. AID 602162;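 active means fluorescence ratio to DMSO below 75%, the collection mean minus 3 SD; inconclusive means too few cells collected in the well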;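 further: signal is porphyrin accumulated inside mitochondria; 100% equals median channel fluorescence of DMSO control wells; lower ratio means ABCB6 inhibition with less porphyrin fluorescence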
Cardio protect: modulators protecting cardiomyocytes from myocardial damage; H9c2 cardiomyocytes, H2O2 injury protection, ATPLite, 2 h; protection from H2O2 cell death, % at 20 µM; 0.63% of 360,000 active; AID 588492;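 active means compounds giving at least 50% protection of heart cells from peroxide-induced death in the single-dose screen, raw or plate-pattern-corrected value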;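 further: 0% = DMSO wells with peroxide and 100% = DMSO wells without peroxide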
hiPSC survival: enhancers of human iPSC single-cell survival; survival enhancement, % at 20 µM; hiPSC single-cell survival, ATPlite luminescence; 100% = ROCK inhibitor wells, 0% = DMSO; 0.044% of 360,000 active; AID 602274; in the data active means survival enhancement above about 18%;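 further: cells exposed to compounds for 16 hours before the ATP read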
beta cell repl: induces beta-cell replication in MIN6 cells. MIN6 cells proliferation, ATPlite luminescence, 48 h; cells starved in 0.2% serum; 100% = growth in 10% serum. proliferation, % at 10 µM. 0.29% of 330,000 active. AID 2380;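 active means compounds whose signal lies at least 3.5 SD above the mean of all wells on their plate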;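 further: 0% = DMSO-treated cells in low-serum medium and 100% = 10% serum control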
Myeloid diff MLP: myeloid differentiation induction; ER-HoxA9 myeloid progenitors, lysozyme-GFP differentiation, flow cytometry; calls only at 10 µM; 1% of 360,000 active; AID 624256;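 active means normalized GFP-positive differentiation at or above the plate's own cutoff, the solvent-only control mean plus 3 SD; inconclusive means no clear call, values can overlap the other calls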;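 further: cells exposed to compound for four days before flow analysis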
* = called active by the depositor; i = inactive; ? = inconclusive; nt = no result given; + = active, no number; ! = not active in a repeat.

SMILES | ABCB6 inh 2 | Cardio protect | hiPSC survival | beta cell repl | Myeloid diff MLP
CC(NC(=O)C(=O)c1cn(CC(=O)N2CCCC2)c2ccccc12)c1ccccc1 (centres undefined) | 102 | 5 | 1 | nt | i
CC(NC(=O)COc1cccc(Br)c1)C(=O)O (centres undefined) | 99 | 0 | 3 | -2 | nt
COc1cc(-c2cc(-c3ccc(O)cc3)nc(N)c2C#N)ccc1O | 100 | 50* | 1 | -4 | i
Cc1ccc(C(=O)C2CCN(S(=O)(=O)c3c(C)noc3C)CC2)cc1 | 98 | -1 | 0 | -2 | i
CCc1[nH]nc(C(=O)N2CCCC(C(=O)c3cccc(OC(C)C)c3)C2)c1C (centres undefined) | 101 | -14 | 0 | 0 | i
COCCNC(=S)N1CCN(c2cccc(C)c2C)CC1 | 99 | 2 | -1 | -3 | i
CCO[C@@H]1OC(C(=O)NCc2ccccc2)=C[C@H](C2CCCCC2)[C@H]1CCCO | 101 | -9 | 2 | -4 | +
N#Cc1ccccc1S(=O)(=O)N1CCN(c2nc(-c3cccnc3)nc3ccccc23)CC1 | 95 | 83* | 0 | -4 | i
COc1ccc2c(-c3ccccc3)cc(SCC(N)=O)nc2c1 | 96 | -2 | 0 | -2 | +
CC(CCC(=O)O)C1CCC2C3CCC4C[C@H](O)CCC4(C)C3CC(=O)C12C (some centres undefined) | 100 | 6 | 2 | 1 | i
COC(=O)c1[nH]c2c(c1C)C(=O)CC(c1cc(OC)ccc1OC)C2 (centres undefined) | 100 | 57* | -1 | -2 | +
CCCCN(C(=O)c1cc(=O)[nH]c2ccccc12)c1c(N)n(CCCC)c(=O)[nH]c1=O | 102 | -2 | 0 | 0 | +
Clc1ccc2nc(SCc3nnc(-c4ccccc4)o3)[nH]c2c1 | 95 | 2 | 2 | -2 | i
Oc1ccc(Br)cc1C=Nc1ccc2c3c(cccc13)CC2 | 113 | 87* | 2 | -1 | +
Cc1nc(C(=O)Nc2cc(Cl)ccc2Cl)nn1-c1cc(OC(C)C)c(Cl)cc1Cl | 95 | -4 | 1 | -5 | i
COc1ccc(C(=O)COC(=O)Cc2n[nH]c(=O)c3ccccc23)c(OC)c1 | 98 | 62* | 0 | 1 | i
Cc1ccc(-c2n[nH]c(=O)c3ccccc23)cc1S(=O)(=O)NCC1CCCO1 (centres undefined) | 96 | 71* | 1 | -1 | i
COc1cc(/C=N/NC(=O)c2nc(-c3ccccc3)n(-c3ccccc3)n2)ccc1O | 101 | 0 | 1 | -1 | i
COc1ccc(C2c3cc4c(cc3OC(N3CCOCC3)C2C)OCO4)c(OC)c1 (centres undefined) | 101 | -5 | 0 | nt | i
Cc1ccc(Nc2nnc(C)c3ccccc23)c(C)c1 | 103 | -1 | 0 | -1 | i
Cc1nc(C)c(-c2nnc(-c3ccc(C(C)(C)C)cc3)o2)cc1C(=O)NN | 126 | 3 | -1 | -3 | +
CCOC(=O)C1C(=O)C=C(/C=C/c2ccc(N(C)C)cc2)CC1c1ccccc1 (centres undefined) | i | -6 | -1 | -3 | +
COCCNc1nc2c(c(=O)n(Cc3cccc(Cl)c3)c(=O)n2C)n1C | 358 | 11 | 0 | -5 | +
CCC(C)N1C(=O)/C(=C/c2c(NCCCOC(C)C)nc3c(C)cccn3c2=O)SC1=S (centres undefined) | i | -7 | -1 | -6 | +
CCOC(=O)/C(=C\C=C1/Sc2cc(OCC)c(OCC)cc2N1CC)C(C)=O | 116 | 36 | 4 | nt | +
SMILES | ABCB6 inh 2 | Cardio protect | hiPSC survival | beta cell repl | Myeloid diff MLP
COc1cc2c(C#CCCCO)c(-c3ccsc3)oc(=O)c2cc1OC | 97 | 68* | 0 | -1 | ?
CCOc1ccc(S(=O)(=O)N(CC(=O)N/N=C/c2ccc(-c3ccc([N+](=O)[O-])cc3)o2)c2ccccc2)cc1 | 118 | 7 | 3 | 0 | +
Cc1ccc(OCc2nc(-c3cccnc3)no2)cc1C | 112 | -4 | 0 | 1 | i
Cc1sc2ncnc(N/N=C/c3ccc(O)cc3)c2c1C | 98 | -6 | 0 | -1 | i
CC[C@]12c3[nH]c4cc(CCC(=O)N(C)C)ccc4c3CCN1C(=O)[C@@H](CC(=O)NC/C=C(\C)CCC=C(C)C)C[C@@H]2C(=O)N1CCN(C(=O)c2ccco2)CC1 | 101 | -20 | -1 | nt | i
Nc1ccc(-c2c3ccccc3nc3ccccc23)cc1 | 102 | 2 | 0 | nt | i
COc1cccc(CNC(=O)c2c[nH]n3c(=O)c(Cl)c(C)nc23)c1 | 98 | 7 | 1 | -1 | i
Cc1ccc(CN(C)C(=O)COC(=O)CSc2ccc([N+](=O)[O-])cc2)cc1 | 99 | -4 | 0 | 4 | i
Oc1c(Cl)cc(Cl)cc1/C=N/c1nccs1 | 93 | 61* | 1 | -6 | i
O=c1[nH]c(-c2cccnc2)nc2ccccc12 | 98 | 47* | -2 | -1 | i
Cc1cc(C(=O)N/N=C/c2cc(Br)ccc2OC(=O)c2ccccc2Cl)n[nH]1 | 94 | 51* | 0 | -6 | ?
O=C1c2ccccc2-c2onc3c(N4CCN(CCO)CC4)cc(N4CCN(C(=O)c5ccco5)CC4)c1c23 | 105 | 47 | 0 | -2 | +
CC1(C(=O)Nc2ccc3[nH]ncc3c2)CCN1C(=O)CC(c1ccccc1)c1ccccc1 (centres undefined) | 101 | 1 | 14 | nt | i
Clc1nc(CN2CCCCC2)nc2sc3c(c12)CCCC3 | 100 | -26 | -1 | -5 | i
COC(=O)c1cc(NC(=O)c2cc3ccccc3o2)cc(C(=O)OC)c1 | 90 | 89* | -1 | -1 | i
CSc1cccc(NC(=O)C(C)Sc2ccc(C)cc2)c1 (centres undefined) | 96 | -11 | -4 | 1 | i
CCCN(CC(=O)Nc1ccccc1C)C(=O)Cc1n[nH]c(=O)c2ccccc12 | 94 | 60* | 0 | -1 | i
Cc1cc(C(=O)CSc2ncccn2)c(C)n1-c1cccc(F)c1 | 94 | -18 | -1 | -2 | i
O=c1cc(-c2cccnc2)oc2c1ccc1ccccc12 | 104 | 76* | 0 | -2 | i
CCCCN1/C(=C/c2ccc3ccccc3[n+]2CC)Sc2ccccc21 | i | -23 | -1 | -5 | +
O=C(COC(=O)C1=COCCO1)Nc1ccc(OC(F)F)cc1 | 100 | -9 | 0 | -2 | i
COc1ccc(N2CCN(C(=O)C3Cc4ccccc4CN3C(=O)c3ccccc3)CC2)cc1 (centres undefined) | 99 | 24 | -1 | -3 | +
COc1cccc(/C=C/C(=O)N(C)CC(=O)Nc2ccc(Cl)c(C(F)(F)F)c2)c1 | 102 | -8 | 0 | -5 | i
Cc1cccc(N2C(N)=NC(N)=NC23CCCCC3)c1 | 87 | -2 | 1 | nt | +
CC(=O)C1CCC2C3CC(O)C4=CC(=O)CCC4(C)C3C(=O)CC12C (centres undefined) | 103 | 6 | -2 | nt | +
CCOc1ccc(S(=O)(=O)N2CCN(C)CC2)c(C)c1C | 99 | 4 | 1 | 0 | i
